Measurements published in article PMC11006913.
Positions count from the first letter of the chain named.

What was measured:
Assay in all cases: PBM; 200 nM protein, PBS
Settings in all cases: dsDNA, one strand shown
[1] = molecular target: HOXC9 (Homo sapiens, UniProt P31274 178-260, K195R)
[2] = molecular target: HOXA7 (Homo sapiens, UniProt P31268 116-202)
[3] = molecular target: HOXC9 (Homo sapiens, UniProt P31274 178-260)
[4] = molecular target: ALX3 (Homo sapiens, UniProt O95076 139-225, N203Q)
ALX3 (Homo sapiens, UniProt O95076 139-225, N203Q), sequence (O95076 139-225 N203Q): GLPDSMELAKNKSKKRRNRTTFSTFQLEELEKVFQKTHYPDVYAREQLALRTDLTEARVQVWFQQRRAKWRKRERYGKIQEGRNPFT

[5] = molecular target: HOXC9 (Homo sapiens, UniProt P31274 178-260, R193K)
HOXC9 (Homo sapiens, UniProt P31274 178-260, R193K), sequence (P31274 178-260 R193K): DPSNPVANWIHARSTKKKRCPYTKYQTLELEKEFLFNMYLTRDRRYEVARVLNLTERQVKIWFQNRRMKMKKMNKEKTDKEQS

[6] = molecular target: ALX3 (Homo sapiens, UniProt O95076 139-225)
ALX3 (Homo sapiens, UniProt O95076 139-225), sequence (O95076 139-225): as the sequence (O95076 139-225 N203Q) above, with Q65N counted along it

[7] = molecular target: ALX3 (Homo sapiens, UniProt O95076 139-225, L168Q)
ALX3 (Homo sapiens, UniProt O95076 139-225, L168Q), sequence (O95076 139-225 L168Q): as the sequence (O95076 139-225 N203Q) above, with L30Q, Q65N counted along it

[8] = molecular target: HOXC9 (Homo sapiens, UniProt P31274 178-260, R222W)
HOXC9 (Homo sapiens, UniProt P31274 178-260, R222W), sequence (P31274 178-260 R222W): as the sequence (P31274 178-260 R193K) above, with K16R, R45W counted along it

[9] = molecular target: ALX3 (Homo sapiens, UniProt O95076 139-225, L168V)
ALX3 (Homo sapiens, UniProt O95076 139-225, L168V), sequence (O95076 139-225 L168V): as the sequence (O95076 139-225 N203Q) above, with L30V, Q65N counted along it

[10] = molecular target: HOXA7 (Homo sapiens, UniProt P31268 116-202, W177C)
HOXA7 (Homo sapiens, UniProt P31268 116-202, W177C), sequence (P31268 116-202 W177C): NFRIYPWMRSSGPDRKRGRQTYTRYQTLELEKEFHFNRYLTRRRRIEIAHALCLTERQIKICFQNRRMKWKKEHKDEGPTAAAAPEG

[11] = molecular target: ALX3 (Homo sapiens, UniProt O95076 139-225, N203S)
ALX3 (Homo sapiens, UniProt O95076 139-225, N203S), sequence (O95076 139-225 N203S): as the sequence (O95076 139-225 N203Q) above, with Q65S counted along it

[12] = molecular target: HOXA4 (Homo sapiens, UniProt Q00056 201-287, W262R)
HOXA4 (Homo sapiens, UniProt Q00056 201-287, W262R), sequence (Q00056 201-287 W262R): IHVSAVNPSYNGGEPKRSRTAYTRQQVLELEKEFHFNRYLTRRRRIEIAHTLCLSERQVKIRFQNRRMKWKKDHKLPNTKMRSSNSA

[13] = molecular target: HOXA4 (Homo sapiens, UniProt Q00056 201-287)
HOXA4 (Homo sapiens, UniProt Q00056 201-287), sequence (Q00056 201-287): as the sequence (Q00056 201-287 W262R) above, with R62W counted along it

[14] = molecular target: HOXA4 (Homo sapiens, UniProt Q00056 201-287, W262F)
HOXA4 (Homo sapiens, UniProt Q00056 201-287, W262F), sequence (Q00056 201-287 W262F): as the sequence (Q00056 201-287 W262R) above, with R62F counted along it

[15] = molecular target: HOXC10 (Homo sapiens, UniProt Q9NYD6 254-340)
HOXC10 (Homo sapiens, UniProt Q9NYD6 254-340), sequence (Q9NYD6 254-340): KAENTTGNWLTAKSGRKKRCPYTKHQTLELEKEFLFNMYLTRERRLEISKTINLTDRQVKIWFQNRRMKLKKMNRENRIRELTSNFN

[16] = molecular target: HOXC10 (Homo sapiens, UniProt Q9NYD6 254-340, K271E)
HOXC10 (Homo sapiens, UniProt Q9NYD6 254-340, K271E), sequence (Q9NYD6 254-340 K271E): as the sequence (Q9NYD6 254-340) above, with K18E counted along it

[17] = molecular target: VAX1 (Homo sapiens, UniProt Q5SQQ9 86-172)
VAX1 (Homo sapiens, UniProt Q5SQQ9 86-172), sequence (Q5SQQ9 86-172): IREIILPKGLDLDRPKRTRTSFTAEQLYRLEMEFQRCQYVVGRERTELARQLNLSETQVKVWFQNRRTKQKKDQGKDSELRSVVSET

[18] = molecular target: VAX1 (Homo sapiens, UniProt Q5SQQ9 86-172, T142I)
VAX1 (Homo sapiens, UniProt Q5SQQ9 86-172, T142I), sequence (Q5SQQ9 86-172 T142I): as the sequence (Q5SQQ9 86-172) above, with T57I counted along it

[19] = molecular target: VAX1 (Homo sapiens, UniProt Q5SQQ9 86-172, K157R)
VAX1 (Homo sapiens, UniProt Q5SQQ9 86-172, K157R), sequence (Q5SQQ9 86-172 K157R): as the sequence (Q5SQQ9 86-172) above, with K72R counted along it

[20] = molecular target: PRRX1 (Homo sapiens, UniProt P54821 80-166, F113S)
PRRX1 (Homo sapiens, UniProt P54821 80-166, F113S), sequence (P54821 80-166 F113S): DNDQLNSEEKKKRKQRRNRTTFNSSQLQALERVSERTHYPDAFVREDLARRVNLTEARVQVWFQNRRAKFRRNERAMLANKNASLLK

[21] = molecular target: PRRX1 (Homo sapiens, UniProt P54821 80-166)
PRRX1 (Homo sapiens, UniProt P54821 80-166), sequence (P54821 80-166): as the sequence (P54821 80-166 F113S) above, with S34F counted along it

[22] = molecular target: HOXB6 (Homo sapiens, UniProt P17509 132-218)
HOXB6, sequence (P17509 132-218): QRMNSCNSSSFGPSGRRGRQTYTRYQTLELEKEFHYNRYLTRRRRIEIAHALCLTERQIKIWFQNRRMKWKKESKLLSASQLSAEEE

[23] = molecular target: HOXA2 (Homo sapiens, UniProt O43364 129-215, R185T)
HOXA2 (Homo sapiens, UniProt O43364 129-215, R185T), sequence (O43364 129-215 R185T): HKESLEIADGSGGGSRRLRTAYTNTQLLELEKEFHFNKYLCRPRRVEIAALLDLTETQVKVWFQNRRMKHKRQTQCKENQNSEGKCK

[24] = molecular target: HOXA2 (Homo sapiens, UniProt O43364 129-215, R185K)
HOXA2 (Homo sapiens, UniProt O43364 129-215, R185K), sequence (O43364 129-215 R185K): as the sequence (O43364 129-215 R185T) above, with T57K counted along it

[25] = molecular target: HOXA2 (Homo sapiens, UniProt O43364 129-215, Y150S)
HOXA2 (Homo sapiens, UniProt O43364 129-215, Y150S), sequence (O43364 129-215 Y150S): as the sequence (O43364 129-215 R185T) above, with Y22S, T57R counted along it

[26] = molecular target: HOXA2 (Homo sapiens, UniProt O43364 129-215)
HOXA2 (Homo sapiens, UniProt O43364 129-215), sequence (O43364 129-215): as the sequence (O43364 129-215 R185T) above, with T57R counted along it

[27] = molecular target: ALX4 (Homo sapiens, UniProt Q9H161 200-286)
ALX4 (Homo sapiens, UniProt Q9H161 200-286), sequence (Q9H161 200-286): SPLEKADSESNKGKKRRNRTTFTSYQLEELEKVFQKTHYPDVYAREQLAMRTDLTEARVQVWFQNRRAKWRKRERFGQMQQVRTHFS

[28] = molecular target: T1, PAX4 (Homo sapiens, UniProt O43316 9-242, R200K)
T1 sequence: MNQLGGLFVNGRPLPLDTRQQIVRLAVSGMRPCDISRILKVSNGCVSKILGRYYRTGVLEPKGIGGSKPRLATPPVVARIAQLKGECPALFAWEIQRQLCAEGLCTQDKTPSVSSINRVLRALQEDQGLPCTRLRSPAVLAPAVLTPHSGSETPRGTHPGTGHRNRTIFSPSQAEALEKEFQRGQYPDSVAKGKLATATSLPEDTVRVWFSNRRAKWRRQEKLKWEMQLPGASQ

[29] = molecular target: T2, PAX4 (Homo sapiens, UniProt O43316 9-242)
T2 sequence: T1 sequence with K192R

[30] = molecular target: ALX4 (Homo sapiens, UniProt Q9H161 200-286, Q225E)
ALX4 (Homo sapiens, UniProt Q9H161 200-286, Q225E), sequence (Q9H161 200-286 Q225E): as the sequence (Q9H161 200-286) above, with Q26E counted along it

[31] = molecular target: ALX1 (Homo sapiens, UniProt Q15699 118-204, L144V)
ALX1 (Homo sapiens, UniProt Q15699 118-204, L144V), sequence (Q15699 118-204 L144V): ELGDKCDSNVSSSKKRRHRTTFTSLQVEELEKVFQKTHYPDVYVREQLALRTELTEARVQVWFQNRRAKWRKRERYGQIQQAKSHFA

[32] = molecular target: T3, PAX4 (Homo sapiens, UniProt O43316 9-242, R200Q)
T3 sequence: T1 sequence with K192Q

[33] = molecular target: ALX1 (Homo sapiens, UniProt Q15699 118-204, L144R)
ALX1 (Homo sapiens, UniProt Q15699 118-204, L144R), sequence (Q15699 118-204 L144R): as the sequence (Q15699 118-204 L144V) above, with V27R counted along it

[34] = molecular target: T4, PAX4 (Homo sapiens, UniProt O43316 9-242, F177V)
T4 sequence: T1 sequence with F169V, K192R

[35] = molecular target: T5, PAX4 (Homo sapiens, UniProt O43316 9-242, F177Y)
T5 sequence: T1 sequence with F169Y, K192R

[36] = molecular target: PROP1 (Homo sapiens, UniProt O75360 56-141)
PROP1 (Homo sapiens, UniProt O75360 56-141), sequence (O75360 56-141): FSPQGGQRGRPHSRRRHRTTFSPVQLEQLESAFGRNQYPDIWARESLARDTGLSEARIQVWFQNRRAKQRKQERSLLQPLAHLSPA

[37] = molecular target: PROP1 (Homo sapiens, UniProt O75360 56-141, R99H)
PROP1 (Homo sapiens, UniProt O75360 56-141, R99H), sequence (O75360 56-141 R99H): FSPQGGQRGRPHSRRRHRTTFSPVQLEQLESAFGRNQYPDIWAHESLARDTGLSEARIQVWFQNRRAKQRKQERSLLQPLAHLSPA

[38] = molecular target: PROP1 (Homo sapiens, UniProt O75360 56-141, F88S)
PROP1 (Homo sapiens, UniProt O75360 56-141, F88S), sequence (O75360 56-141 F88S): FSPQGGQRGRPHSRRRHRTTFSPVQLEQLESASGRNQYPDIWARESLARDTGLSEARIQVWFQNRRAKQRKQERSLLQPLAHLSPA

[39] = molecular target: T6, PAX4 (Homo sapiens, UniProt O43316 9-242, R227W)
T6 sequence: T1 sequence with K192R, R219W

HOXC9 (Homo sapiens, UniProt P31274 178-260), sequence (P31274 178-260): as the sequence (P31274 178-260 R193K) above, with K16R counted along it
HOXC9 (Homo sapiens, UniProt P31274 178-260, K195R), sequence (P31274 178-260 K195R): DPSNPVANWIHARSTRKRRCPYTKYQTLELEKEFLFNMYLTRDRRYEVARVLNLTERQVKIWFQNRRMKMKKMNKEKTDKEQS
HOXA7 (Homo sapiens, UniProt P31268 116-202), sequence (P31268 116-202): as the sequence (P31268 116-202 W177C) above, with C62W counted along it

AGCAGCCC was tested, and the binding signal [1] was 9.76 upbm affinity estimate (log intensity, higher = more binding, comparable within an allelic series), the binding signal [2] was 8.64 upbm affinity estimate (log intensity, higher = more binding, comparable within an allelic series) and the binding signal [3] was 9.83 upbm affinity estimate (log intensity, higher = more binding, comparable within an allelic series). The binding signal [4] was 7.76 upbm affinity estimate (log intensity, higher = more binding, comparable within an allelic series), the binding signal [5] was 9.78 upbm affinity estimate (log intensity, higher = more binding, comparable within an allelic series) and the binding signal [6] was 7.62 upbm affinity estimate (log intensity, higher = more binding, comparable within an allelic series). The binding signal [7] was 7.67 upbm affinity estimate (log intensity, higher = more binding, comparable within an allelic series), the binding signal [8] was 9.61 upbm affinity estimate (log intensity, higher = more binding, comparable within an allelic series) and the binding signal [9] was 7.75 upbm affinity estimate (log intensity, higher = more binding, comparable within an allelic series). The binding signal [10] was 8.34 upbm affinity estimate (log intensity, higher = more binding, comparable within an allelic series) and the binding signal [11] was 7.72 upbm affinity estimate (log intensity, higher = more binding, comparable within an allelic series).

With ATGACAGC the binding signal [12] was 10.2 upbm affinity estimate (log intensity, higher = more binding, comparable within an allelic series), the binding signal [13] was 11.3 upbm affinity estimate (log intensity, higher = more binding, comparable within an allelic series) and the binding signal [14] was 10.5 upbm affinity estimate (log intensity, higher = more binding, comparable within an allelic series).

GACCTCGC was tested, and the binding signal [1] was 9.59 upbm affinity estimate (log intensity, higher = more binding, comparable within an allelic series), the binding signal [15] was 10 upbm affinity estimate (log intensity, higher = more binding, comparable within an allelic series) and the binding signal [3] was 9.54 upbm affinity estimate (log intensity, higher = more binding, comparable within an allelic series). The binding signal [5] was 9.57 upbm affinity estimate (log intensity, higher = more binding, comparable within an allelic series), the binding signal [16] was 9.99 upbm affinity estimate (log intensity, higher = more binding, comparable within an allelic series) and the binding signal [8] was 9.76 upbm affinity estimate (log intensity, higher = more binding, comparable within an allelic series).

With AATCACTG the binding signal [12] was 10.3 upbm affinity estimate (log intensity, higher = more binding, comparable within an allelic series), the binding signal [13] was 11.3 upbm affinity estimate (log intensity, higher = more binding, comparable within an allelic series) and the binding signal [17] was 9.43 upbm affinity estimate (log intensity, higher = more binding, comparable within an allelic series). For the same sequence, the binding signal [18] was 9.21 upbm affinity estimate (log intensity, higher = more binding, comparable within an allelic series) and the binding signal [19] was 9.33 upbm affinity estimate (log intensity, higher = more binding, comparable within an allelic series).

For CCCCTCAC, the binding signal [1] was 9.6 upbm affinity estimate (log intensity, higher = more binding, comparable within an allelic series), the binding signal [20] was 9.49 upbm affinity estimate (log intensity, higher = more binding, comparable within an allelic series) and the binding signal [3] was 9.72 upbm affinity estimate (log intensity, higher = more binding, comparable within an allelic series). The binding signal [5] was 9.5 upbm affinity estimate (log intensity, higher = more binding, comparable within an allelic series), the binding signal [8] was 9.75 upbm affinity estimate (log intensity, higher = more binding, comparable within an allelic series) and the binding signal [21] was 9.53 upbm affinity estimate (log intensity, higher = more binding, comparable within an allelic series).

With GTAAATAC the binding signal [12] was 10.3 upbm affinity estimate (log intensity, higher = more binding, comparable within an allelic series) and the binding signal [13] was 11.3 upbm affinity estimate (log intensity, higher = more binding, comparable within an allelic series).

ATATAACG was tested, and the binding signal [12] was 10.4 upbm affinity estimate (log intensity, higher = more binding, comparable within an allelic series), the binding signal [13] was 11.4 upbm affinity estimate (log intensity, higher = more binding, comparable within an allelic series) and the binding signal [22] was 10.7 upbm affinity estimate (log intensity, higher = more binding, comparable within an allelic series).

For ACGTTTAG, the binding signal [12] was 10.2 upbm affinity estimate (log intensity, higher = more binding, comparable within an allelic series) and the binding signal [13] was 11 upbm affinity estimate (log intensity, higher = more binding, comparable within an allelic series).

In the case of CCAGTCGG, the binding signal [1] is reported as 9.76 upbm affinity estimate (log intensity, higher = more binding, comparable within an allelic series), the binding signal [15] is reported as 10.1 upbm affinity estimate (log intensity, higher = more binding, comparable within an allelic series) and the binding signal [23] is reported as 7.11 upbm affinity estimate (log intensity, higher = more binding, comparable within an allelic series). The binding signal [3] was 9.93 upbm affinity estimate (log intensity, higher = more binding, comparable within an allelic series), the binding signal [5] was 9.79 upbm affinity estimate (log intensity, higher = more binding, comparable within an allelic series) and the binding signal [24] was 10.4 upbm affinity estimate (log intensity, higher = more binding, comparable within an allelic series). For the same sequence, the binding signal [16] was 10 upbm affinity estimate (log intensity, higher = more binding, comparable within an allelic series), the binding signal [8] was 9.69 upbm affinity estimate (log intensity, higher = more binding, comparable within an allelic series) and the binding signal [25] was 10.4 upbm affinity estimate (log intensity, higher = more binding, comparable within an allelic series). The binding signal [26] was 7.25 upbm affinity estimate (log intensity, higher = more binding, comparable within an allelic series).

In the case of TAATTTAA, the binding signal [1] is reported as 12.2 upbm affinity estimate (log intensity, higher = more binding, comparable within an allelic series), the binding signal [27] is reported as 13.7 upbm affinity estimate (log intensity, higher = more binding, comparable within an allelic series) and the binding signal [28] is reported as 11.7 upbm affinity estimate (log intensity, higher = more binding, comparable within an allelic series). The binding signal [20] was 11.2 upbm affinity estimate (log intensity, higher = more binding, comparable within an allelic series), the binding signal [29] was 12.2 upbm affinity estimate (log intensity, higher = more binding, comparable within an allelic series) and the binding signal [30] was 12.7 upbm affinity estimate (log intensity, higher = more binding, comparable within an allelic series). For the same sequence, the binding signal [3] was 12.2 upbm affinity estimate (log intensity, higher = more binding, comparable within an allelic series), the binding signal [31] was 11.4 upbm affinity estimate (log intensity, higher = more binding, comparable within an allelic series) and the binding signal [4] was 8.49 upbm affinity estimate (log intensity, higher = more binding, comparable within an allelic series). For the same sequence, the binding signal [32] was 11.9 upbm affinity estimate (log intensity, higher = more binding, comparable within an allelic series), the binding signal [5] was 12.2 upbm affinity estimate (log intensity, higher = more binding, comparable within an allelic series) and the binding signal [33] was 11.1 upbm affinity estimate (log intensity, higher = more binding, comparable within an allelic series). For the same sequence, the binding signal [34] was 10.6 upbm affinity estimate (log intensity, higher = more binding, comparable within an allelic series), the binding signal [6] was 12.4 upbm affinity estimate (log intensity, higher = more binding, comparable within an allelic series) and the binding signal [35] was 11 upbm affinity estimate (log intensity, higher = more binding, comparable within an allelic series). For the same sequence, the binding signal [36] was 11 upbm affinity estimate (log intensity, higher = more binding, comparable within an allelic series), the binding signal [37] was 10.6 upbm affinity estimate (log intensity, higher = more binding, comparable within an allelic series) and the binding signal [7] was 10.2 upbm affinity estimate (log intensity, higher = more binding, comparable within an allelic series). The binding signal [8] was 10.9 upbm affinity estimate (log intensity, higher = more binding, comparable within an allelic series), the binding signal [9] was 9.7 upbm affinity estimate (log intensity, higher = more binding, comparable within an allelic series) and the binding signal [38] was 7.76 upbm affinity estimate (log intensity, higher = more binding, comparable within an allelic series). For the same sequence, the binding signal [39] was 10.9 upbm affinity estimate (log intensity, higher = more binding, comparable within an allelic series), the binding signal [11] was 8.64 upbm affinity estimate (log intensity, higher = more binding, comparable within an allelic series) and the binding signal [21] was 13.3 upbm affinity estimate (log intensity, higher = more binding, comparable within an allelic series).

In the case of CCCTCCAG, the binding signal [1] is reported as 9.59 upbm affinity estimate (log intensity, higher = more binding, comparable within an allelic series), the binding signal [15] is reported as 10.1 upbm affinity estimate (log intensity, higher = more binding, comparable within an allelic series) and the binding signal [3] is reported as 9.64 upbm affinity estimate (log intensity, higher = more binding, comparable within an allelic series). For the same sequence, the binding signal [5] was 9.54 upbm affinity estimate (log intensity, higher = more binding, comparable within an allelic series), the binding signal [16] was 10.1 upbm affinity estimate (log intensity, higher = more binding, comparable within an allelic series) and the binding signal [8] was 9.74 upbm affinity estimate (log intensity, higher = more binding, comparable within an allelic series).

For CACGATCA, the binding signal [12] was 10.2 upbm affinity estimate (log intensity, higher = more binding, comparable within an allelic series), the binding signal [13] was 11 upbm affinity estimate (log intensity, higher = more binding, comparable within an allelic series) and the binding signal [14] was 10.3 upbm affinity estimate (log intensity, higher = more binding, comparable within an allelic series).

GAAAACGA was tested, and the binding signal [12] was 10.1 upbm affinity estimate (log intensity, higher = more binding, comparable within an allelic series) and the binding signal [13] was 10.9 upbm affinity estimate (log intensity, higher = more binding, comparable within an allelic series).
